In the supplement of paper PMC6555819:

What was measured:
Assay in all cases: PBM binding z-score (relative to random genomic background probes); higher = stronger binding; sequences stand for … in GC…GCGATTGACAGCGTAGAATGAAGG
[1] = test system: FXR:RXRa (NR concentration 270 nM, RXRa partner concentration 90 nM)
How it was run: (§1)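 Scanned fluorescence from custom Agilent 4×180K protein-binding microarrays was regression-normalized. Binding z-scores use random background probes as reference. Ligand-free nuclear receptor dimers were incubated on the arrays for 1 h and detected with antibodies against each partner (one per run).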

[2] = test system: LXRa:RXRa (NR concentration 270 nM, RXRa partner concentration 90 nM)
How it was run: as §1

[3] = test system: LXRa homodimer (NR concentration 270 nM)
How it was run: as §1

[4] = test system: LXRb:RXRa (NR concentration 270 nM, RXRa partner concentration 90 nM)
How it was run: as §1

[5] = test system: LXRb homodimer (NR concentration 270 nM)
How it was run: as §1

[6] = test system: PPARa:RXRa (NR concentration 270 nM, RXRa partner concentration 90 nM)
How it was run: as §1

[7] = test system: PPARg:RXRa (NR concentration 180 nM, RXRa partner concentration 90 nM)
How it was run: as §1

[8] = test system: PPARg:RXRa 270nM:90nM, anti-RXR (NR concentration 270 nM, RXRa partner concentration 90 nM)
How it was run: as §1

[9] = test system: PPARg:RXRa 30nM:10nM, anti-RXR (NR concentration 30 nM, RXRa partner concentration 10 nM)
How it was run: as §1

[10] = test system: PPARg:RXRa 90nM:30nM, anti-RXR (NR concentration 90 nM, RXRa partner concentration 30 nM)
How it was run: as §1

Sequence	PBM binding z-score [1]	PBM binding z-score [2]	PBM binding z-score [3]	PBM binding z-score [4]	PBM binding z-score [5]	PBM binding z-score [6]	PBM binding z-score [7]	PBM binding z-score [8]	PBM binding z-score [9]	PBM binding z-score [10]
TTTGCTAGGTCAGTTGGTCAGCTAACGAGCTGCC	1.15	1.41	0.52	0.404	0.521	1.54	1.1	1.77	-0.172	1.34
TCTTGTAGATCAATAGAGGTTCAGAAAGTGCGCT	0.408	0.78	-0.0503	0.293	-0.193	0.663	-0.13	1.35	2.81	2.47
TTACGAAGGTGAAGGTCGTTGATCCCTCTGTAGA	2.35	1.9	-0.207	1.48	-0.709	2.66	2.48	3.86	2.7	3.16
CGTCCAAGGTCAATGCTAGGTCAGTAAAAGCATT	6.68	5.2	2.38	4.32	0.868	5.23	4.37	4.46	1.9	3.08
TTACCCAGGTGAAAGGTCGTTGATGCACGCCTTG	2.92	3.07	0.858	2.75	-0.247	5.24	9.35	8.61	7.49	10.2
CCTCGGAGGACAGAAGGTCAGGGCTGTCCGCTTT	1.42	1.47	0.0831	1.07	-1.01	2.17	-0.206	1.07	-0.426	0.349
ACCGACAGGTGAGTGAAGGTAACTCAGCTGGACG	0.184	-0.107	-0.658	-0.575	-0.831	0.00904	0.444	0.0898	-0.38	-0.0157
GCTTACGGGTCGAAGGTTATAGCATGAATAGAAT	2.01	2	-0.187	2.51	-0.371	4.36	6.66	6.7	4.94	6.88
TCAAGTAGGTTAGTCGGGGCATTCAGCCAACATA	0.926	0.645	0.0892	1.03	0.134	1.68	1.07	2.48	3.63	3.14
TCTAGTTGGTCACGGAGGTTACACACGACGGGTA	1.01	1.19	0.54	1.12	0.211	1.96	1.7	2.35	3.22	2.73
CCTTACGGGACACGAGGTTATAGCACGACGAGCG	0.657	0.725	0.391	0.535	-0.204	1.27	1.38	0.573	0.0152	0.477
CCTATTAGTTGACAATAAGGGCAACCGAAGCTCG	0.365	0.482	0.182	0.544	0.647	0.418	0.511	0.218	0.0655	0.0255
TCAGACAGGTGAAGGTCACTCAGGTACGCAGTCG	3.13	3.62	1.36	3.13	0.146	3.72	2.39	3.12	3.84	3.76
TCTCGTAGGACACGAAAGGTCAGAGCTCGACATC	3.08	3.85	2.58	3.39	0.134	3.58	1.24	2.98	2.7	2.81
AGTCAAAGTTCACTAGGTAACGTAGGATTCAGCT	5.02	4.93	3.02	2.92	0.939	4.65	7.24	6.38	3.58	5.79
ACAGACATGTGATGAAGGTAACTCAGGCTATCAT	0.000592	-0.0384	-0.258	-0.35	-0.283	-0.131	0.611	-0.0726	-0.0978	0.0328
ACTATTAGTTGACCTAGGGCAACCGATACGACGC	1.76	2.47	2.09	2.31	1.09	2.52	1.71	1.48	0.386	0.958
CCAGACTGGTGAGAAGGTAACTCAGCCTCGATTA	-0.309	-0.491	-0.22	-0.472	-0.739	-0.19	0.0437	-0.117	-0.431	-0.102
GCTAGCAGGCCAATTGGGTCACTCAATGACGGGC	-0.057	-0.159	-0.545	-0.122	-1.32	1.83	1.01	1.14	-0.473	0.444
CCGACTGGGGAAAGGTTACCATAACGCACAGCCA	0.564	1.86	0.0866	1.75	-0.554	2.76	2.69	3.64	1.61	3.26
TCTCGGAGCACACGAAAGGTCAGAGCTCGACATC	1.92	3.07	1.44	2.84	-0.493	3.39	0.926	1.94	1.5	1.49
CGAACTAGGTCAGTACAGGACAGTGAAGGATGAT	1.58	1.83	-0.0342	0.493	-0.478	3	4.93	4.25	1.71	3.39
GATACAGGCTCAGCTAGAGGCCAGAGTATGGAAA	-0.845	-1.13	-0.652	-1.25	-1.62	-1.21	0.137	-0.746	-0.505	-0.667
AGAACGAGGGCAATGAGTTGATAGCCCGGGTGGC	0.0897	0.0637	-0.355	-0.437	-0.943	1.34	1.01	0.868	-0.3	0.416
